Laboratory results: PubChem BioAssay (Tox21)
Inconclusive results are not listed. Activity calls are given as the source filed them. Calls come from the whole dose curve; as a rule, active = well fitted curve in the direction sought with a large enough effect in the repeat runs; inconclusive = weak or mixed curves; inactive = no such curve, though single readings can be large; an effect the other way counts as inactive or inconclusive.

What was measured:
[1] = qHTS RealTime-Glo MT Cell Viability Assay in HepG2 cells - 24 hour (AID 1224867); note: nearly all actives have a fitted effect of over 50% in size
Outline: (§1)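 Viability was tracked continuously by NanoLuc luminescence from prosubstrate reduced by living HepG2 cells, at successive time points over 40 h of compound exposure. Cells with reagent were preincubated 5 h at 37 °C before compound addition.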

[2] = qHTS RealTime-Glo MT Cell Viability Assay in HEK293 cells - 32 hour (AID 1224868); note: top concentration of the series differs between compounds; nearly all actives have a fitted effect of over 50% in size
Outline: (§2)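 Viability tracked continuously by luminescence as live cells reduce a prosubstrate for NanoLuc; HEK293 cells preincubated 5 h, compound-treated at 37 C, and read at 0, 8, 16, 24, 32 and 40 h.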

[3] = A CellTox Green Cytotoxicity Assay to monitor cytotoxicity in HEK293 cells - 0 hour (AID 1224869); note: nearly all actives have a fitted effect of over 50% in size
Outline: (§3)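 Each value comes from one timepoint of a single continuous run in which HEK293 cells with CellTox Green were exposed to compound for up to 40 h at 37 C, dye fluorescence rising with cell death.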

[4] = qHTS RealTime-Glo MT Cell Viability Assay in HepG2 cells - 40 hour (AID 1224870); note: nearly all actives have a fitted effect of over 50% in size
Outline: (§4)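 HepG2 cells (600/well) mixed with RealTime-Glo MT reagent, settled 5 h at 37 C/5% CO2 before compound addition. Nonlytic NanoLuc luminescence from viable-cell prosubstrate reduction read repeatedly during 40 h treatment at 37 C.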

[5] = A CellTox Green Cytotoxicity Assay to monitor cytotoxicity in HEK293 cells - 40 hour (AID 1224871); note: nearly all actives have a fitted effect of over 45% in size
Outline: as §3

[6] = qHTS RealTime-Glo MT Cell Viability Assay in HEK293 cells - 16 hour (AID 1224872)
Outline: as §2

[7] = qHTS RealTime-Glo MT Cell Viability Assay in HepG2 cells - 8 hour (AID 1224873); note: nearly all actives have a fitted effect of over 55% in size
Outline: as §4

[8] = qHTS RealTime-Glo MT Cell Viability Assay in HEK293 cells - 40 hour (AID 1224874); details: RealTime-Glo luminescence; max response: hits give low values; note: nearly all actives have a fitted effect of over 50% in size
Outline: (§5)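 qHTS format; HEK293 cells with NanoLuc/prosubstrate reagent, 37 C/5% CO2 for 5 h pre-dosing; compounds 23 nL in DMSO; luminescence at each time point reflects viable cells.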

[9] = A CellTox Green Cytotoxicity Assay to monitor cytotoxicity in HEK293 cells - 24 hour (AID 1224875); note: series mostly up to about 77 µM; nearly all actives have a fitted effect of over 45% in size
Outline: as §3

[10] = A CellTox Green Cytotoxicity Assay to monitor cytotoxicity in HepG2 cells - 16 hour (AID 1224876); note: nearly all actives have a fitted effect of over 45% in size
Outline: (§6)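 Continuous culture of HepG2 cells with a membrane-impermeant DNA dye; rising fluorescence marks dead cells. Compound exposure lasted up to 40 h at 37 C, with reads every 8 h from 0 h.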

[11] = qHTS RealTime-Glo MT Cell Viability Assay in HepG2 cells - 32 hour (AID 1224877); note: nearly all actives have a fitted effect of over 55% in size
Outline: as §1

[12] = A CellTox Green Cytotoxicity Assay to monitor cytotoxicity in HepG2 cells - 24 hour (AID 1224878); note: nearly all actives have a fitted effect of over 45% in size
Outline: as §6

[13] = A CellTox Green Cytotoxicity Assay to monitor cytotoxicity in HepG2 cells - 40 hour (AID 1224879); note: nearly all actives have a fitted effect of over 40% in size
Outline: as §6

[14] = qHTS RealTime-Glo MT Cell Viability Assay in HEK293 cells - 0 hour (AID 1224880)
Outline: as §5

[15] = A CellTox Green Cytotoxicity Assay to monitor cytotoxicity in HEK293 cells - 32 hour (AID 1224881); note: nearly all actives have a fitted effect of over 40% in size
Outline: as §3

[16] = A CellTox Green Cytotoxicity Assay to monitor cytotoxicity in HepG2 cells - 0 hour (AID 1224882); note: nearly all actives have a fitted effect of over 35% in size
Outline: as §6

[17] = A CellTox Green Cytotoxicity Assay to monitor cytotoxicity in HepG2 cells - 32 hour (AID 1224883); note: nearly all actives have a fitted effect of over 50% in size
Outline: as §6

[18] = qHTS RealTime-Glo MT Cell Viability Assay in HepG2 cells - 16 hour (AID 1224885); note: nearly all actives have a fitted effect of over 50% in size
Outline: as §1

[19] = qHTS RealTime-Glo MT Cell Viability Assay in HEK293 cells - 24 hour (AID 1224886)
Outline: as §2

[20] = A CellTox Green Cytotoxicity Assay to monitor cytotoxicity in HEK293 cells - 8 hour (AID 1224884); note: nearly all actives have a fitted effect of over 35% in size
Outline: as §3
% is set by controls: 0 for no effect and ±100 for the full control effect.

C[Si]1(C)N[Si](C)(C)N[Si](C)(C)N1
inactive: outcome [1] | Potency [2] | Potency [3] | outcome [4] | Potency [5] | Potency [6] | outcome [7] | max response [8] 16.3% | Potency [9] | Potency [10] | outcome [11] | Potency [12] | Potency [13] | outcome [14] | Potency [15] | Potency [16] | Potency [17] | outcome [18] | Potency [19]

CCCCC(CC)C(=O)OC(C)C (configuration not stated)
inactive: outcome [1] | Potency [2] | Potency [3] | outcome [4] | Potency [5] | Potency [6] | outcome [7] | max response [8] 3.8% | Potency [9] | Potency [10] | outcome [11] | Potency [12] | Potency [13] | outcome [14] | Potency [15] | Potency [16] | Potency [17] | Potency [20] | outcome [18] | Potency [19]

NC(=O)C1(N2CCCCC2)CCN(CCCC(=O)c2ccc(F)cc2)CC1
inactive: outcome [1] | Potency [2] | Potency [3] | outcome [4] | Potency [5] | Potency [6] | outcome [7] | max response [8] -22.3% | Potency [9] | Potency [10] | outcome [11] | Potency [12] | Potency [13] | outcome [14] | Potency [16] | Potency [17] | Potency [20] | outcome [18] | Potency [19]

CC1(N)CCC(C(C)(C)N)CC1 (configuration not stated)
inactive: outcome [1] | Potency [2] | Potency [3] | outcome [4] | Potency [5] | Potency [6] | outcome [7] | max response [8] -1.45% | Potency [9] | Potency [10] | outcome [11] | Potency [12] | Potency [13] | outcome [14] | Potency [16] | Potency [17] | Potency [20] | outcome [18] | Potency [19]

COc1ccc(NS(=O)(=O)c2ccc(N)cc2)nn1
inactive: outcome [1] | Potency [2] | Potency [3] | outcome [4] | Potency [5] | Potency [6] | outcome [7] | max response [8] 3.44% | Potency [9] | Potency [10] | outcome [11] | Potency [12] | Potency [13] | outcome [14] | Potency [15] | Potency [16] | Potency [17] | outcome [18] | Potency [19]

O=CN1CCOCC1
inactive: outcome [1] | Potency [2] | Potency [3] | outcome [4] | Potency [5] | Potency [6] | outcome [7] | max response [8] 10.7% | Potency [9] | Potency [10] | outcome [11] | Potency [12] | Potency [13] | outcome [14] | Potency [15] | Potency [16] | Potency [17] | Potency [20] | outcome [18] | Potency [19]

NC(=O)NC(=O)Cc1ccccc1
inactive: outcome [1] | Potency [2] | Potency [3] | outcome [4] | Potency [5] | Potency [6] | outcome [7] | max response [8] 3.75% | Potency [9] | Potency [10] | outcome [11] | Potency [12] | Potency [13] | outcome [14] | Potency [15] | Potency [16] | Potency [17] | outcome [18] | Potency [19]

C=CCOCC(CO)(COCC=C)COCC=C
inactive: outcome [1] | Potency [2] | Potency [3] | outcome [4] | Potency [5] | Potency [6] | outcome [7] | max response [8] 0.319% | Potency [9] | Potency [10] | outcome [11] | Potency [12] | Potency [13] | outcome [14] | Potency [15] | Potency [16] | Potency [17] | Potency [20] | outcome [18] | Potency [19]

Nc1c(NC/C=C\COc2cc(CN3CCCCC3)ccn2)c(=O)c1=O
inactive: activity change, negative = cytotoxicity [1] 1.59% [at 15.8 µM] | activity change, negative = cytotoxic [2] 2.38% [at 15.8 µM] | cytotoxicity [3] -1.89% [at 15.8 µM] | activity change, negative = cytotoxic [4] 1.19% [at 15.8 µM] | cytotoxicity increase [5] 6.78% [at 15.8 µM] | activity change, negative = cytotoxicity [6] 2.61% [at 15.8 µM] | viability change, negative = cytotoxic [7] 6.05% [at 15.8 µM] | max response [8] -0.39% | activity change [9] 3.31% [at 15.8 µM, hits give high values] | cytotoxicity increase [10] -12.5% [at 15.8 µM] | activity change, negative = cytotoxic [11] 0.449% [at 15.8 µM] | cytotoxicity [12] -15.2% [at 15.8 µM] | cytotoxicity increase [13] -13.3% [at 15.8 µM] | activity change, negative = cytotoxicity [14] 11.6% [at 15.8 µM] | cytotoxicity increase [15] 6.07% [at 15.8 µM] | cytotoxicity [16] -10.4% [at 15.8 µM] | cytotoxicity increase [17] -13.1% [at 15.8 µM] | cytotoxicity increase [20] 3.26% [at 15.8 µM] | activity change, negative = cytotoxic [18] 3.45% [at 15.8 µM] | activity change, negative = cytotoxicity [19] 3.04% [at 15.8 µM]

CCCCC(CC)COC(=O)c1ccccc1 (configuration not stated)
inactive: outcome [1] | Potency [2] | Potency [3] | outcome [4] | Potency [5] | Potency [6] | outcome [7] | max response [8] 3.3% | Potency [9] | Potency [10] | outcome [11] | Potency [12] | Potency [13] | outcome [14] | Potency [16] | Potency [17] | Potency [20] | outcome [18] | Potency [19]

CCOC(=O)CCCCCCCCC(=O)OCC
inactive: outcome [1] | Potency [2] | Potency [3] | outcome [4] | Potency [5] | Potency [6] | outcome [7] | max response [8] 5.25% | Potency [9] | Potency [10] | outcome [11] | Potency [12] | Potency [13] | outcome [14] | Potency [15] | Potency [16] | Potency [17] | outcome [18] | Potency [19]

CN[C@@H]1[C@H](O)[C@H](NC)[C@H]2O[C@@]3(O)C(=O)C[C@@H](C)O[C@H]3O[C@@H]2[C@H]1O
inactive: outcome [1] | Potency [2] | Potency [3] | outcome [4] | Potency [5] | Potency [6] | outcome [7] | max response [8] -13.7% | Potency [9] | Potency [10] | outcome [11] | Potency [12] | Potency [13] | outcome [14] | Potency [15] | Potency [16] | Potency [17] | outcome [18] | Potency [19]
